DT40 TDP1 CPT: qHTS for Inhibitors of human tyrosyl-DNA phosphodiesterase 1 (TDP1): qHTS in cells in presence of CPT. AID 686979, 2013. 12% of 420,000 active. Potency, µM (highest dose often 46.2 µM), for inactives: at the highest dose activity change, negative = growth inhibition, usual class: inhibitors. chicken DT40 Tdp1-/-;hTDP1 cells + 20 nM CPT, ATP luminescence, 48 h; further: potency means the concentration at half of the fitted maximal effect; on the % scale 0 is the no-effect control and ±100 the full control effect; nearly all actives have a fitted effect of over 55% in size
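Cell growth measured by CellTiter-Glo luminescence after a minimum 48 h, 37 C compound exposure with 20 nM CPT in Tdp1-knockout DT40 cells stably expressing hTDP1, seeded 400/well; qHTS titration format.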
S-ASM inh: Inhibitors of Secretory Acid Sphingomyelinase (S-ASM): qHTS; placental ASM, HMU-PC fluorogenic substrate, 60 min; Potency, µM (titrated, usually from 57.5 µM), for the others: top-dose activity change, negative = inhibition, usual class: inhibitors; 0.006% of 340,000 active; AID 504937, 2011; further: potency means the concentration at half of the fitted maximal effect
Target sequence (P17405 47-631 limits assumed): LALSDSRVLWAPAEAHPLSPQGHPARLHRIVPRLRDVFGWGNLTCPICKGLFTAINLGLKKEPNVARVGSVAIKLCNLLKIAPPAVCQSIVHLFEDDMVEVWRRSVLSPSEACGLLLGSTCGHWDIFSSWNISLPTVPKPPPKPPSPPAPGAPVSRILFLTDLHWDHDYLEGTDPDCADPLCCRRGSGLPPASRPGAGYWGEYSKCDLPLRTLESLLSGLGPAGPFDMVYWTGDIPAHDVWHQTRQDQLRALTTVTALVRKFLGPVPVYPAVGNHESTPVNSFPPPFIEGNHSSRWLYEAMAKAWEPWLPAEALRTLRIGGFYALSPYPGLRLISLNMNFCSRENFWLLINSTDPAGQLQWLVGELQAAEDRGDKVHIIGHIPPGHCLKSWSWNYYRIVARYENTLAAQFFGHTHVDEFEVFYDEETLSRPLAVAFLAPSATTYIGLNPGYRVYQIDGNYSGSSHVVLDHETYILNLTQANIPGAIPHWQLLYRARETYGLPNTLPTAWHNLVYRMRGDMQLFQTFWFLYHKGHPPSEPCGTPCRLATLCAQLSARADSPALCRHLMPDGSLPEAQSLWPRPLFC
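Human placenta-derived ASM enzyme was preincubated with compound for 10 minutes at room temperature, then given fluorogenic substrate HMU-PC0 (9 uM final) for 60 minutes at 37 °C; a pH 10 stop preceded fluorescence reading at Ex 386/Em 447 nm.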
TGFb inhibitor: qHTS for Inhibitors of TGF-b. HepG2 CAGA-GFP TGF-b/SMAD3 reporter, GFP fluorescence, 18 h; TGF-beta stimulated, 500 pg/mL final. Potency, µM (titrated, usually from 46.1 µM), inactives show top-dose activity, negative = inhibition, most hits filed as inhibitors. 1.2% of 410,000 active; further: potency means the concentration at half of the fitted maximal effect; on the % scale 0 is the no-effect control and ±100 the full control effect; nearly all actives have a fitted effect of over 65% in size
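Smad-responsive CAGA-GFP expression was quantified in HEPG2 cells exposed to compounds and 500 pg/mL final TGF-beta for 18 h at 37 degrees C; unstimulated wells defined full inhibition.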
TDP1 cell noCPT: qHTS for Inhibitors of human tyrosyl-DNA phosphodiesterase 1 (TDP1): qHTS in cells in absence of CPT. DT40 Tdp1-/- hTDP1 cells, no CPT, ATP luminescence, 48 h. Potency, µM (titrated, usually from 46.2 µM), for inactives: top-dose activity change, negative = growth inhibition, actives largely listed as inhibitors. 15% of 420,000 active. AID 686978, 2013; further: potency means the concentration at half of the fitted maximal effect; on the % scale 0 is the no-effect control and ±100 the full control effect; nearly all actives have a fitted effect of over 55% in size
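Growth of hTDP1-complemented DT40 Tdp1-knockout cells is measured by ATP luminescence after at least 48 hr compound exposure at 37 °C, with DMSO substituting for the 20 nM CPT used in the parallel screen.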
HepG2 viability: qHTS for Inhibitors of TGF-b: Cytotox Counterscreen | Potency, µM (doses to about 46.1 µM), for the others: top-dose activity change, negative = cytotoxicity, usual class: cytotoxic | 0.76% of 410,000 active | HepG2 CAGA-GFP viability, ATP luminescence, 18 h; further: potency means the concentration at half of the fitted maximal effect
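CellTiter-Glo luminescence gave cytotoxicity after 18 hours at 37 degrees C. The cells were HepG2 CAGA-GFP in 1% FBS DMEM, stimulated with 500 pg/mL TGF-beta after compound addition. %Activity was normalised to no-cell wells (complete cell-killing) and DMSO (no toxicity), and curves were fitted and classified.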
IL1B secr inh: qHTS for Inhibitors of Inflammasome Signaling: IL-1-beta AlphaLISA Primary Screen; THP-1 LPS/ATP IL-1B secretion, AlphaLISA, 16 h; hits give low values; activity change, % at 57.5 µM; AID 743279, 2014; 4.7% of 360,000 active; in the data active means activity change below about -50%; inconclusive means mostly about -30% to -49%; further: on the % scale 0 is the no-effect control and ±100 the full control effect
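Secreted IL-1B measured by AlphaLISA bead assay after 16 h compound exposure of THP-1 cells; compounds (final up to 57.5 uM) added 1 h before LPS (250 ng/mL) and ATP (1.25 mM) stimulation; lower signal means less secretion.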
* = called active by the depositor; ? = inconclusive; . = not tested or not shown. Rows were chosen to be rich in hits. Some 19% of all compounds tested hit in one or more screens of this group. Unless noted, the call rests on the fitted dose curve; in most records, active means well fitted curve in the direction sought with a large enough effect; inconclusive means small, poorly fitted or top-dose-only effect, or another doubt; inactive means no such curve, though single readings can be large; an effect the other way counts as inactive or inconclusive.

SMILES	DT40 TDP1 CPT	S-ASM inh	TGFb inhibitor	TDP1 cell noCPT	HepG2 viability	IL1B secr inh
Cc1cc([N+](=O)[O-])ccc1NCc1cccc2ccccc12	?	-25.0%	-23.7%	15.8µM*	-9.9%	-65.6*
O=c1c2ccc([N+](=O)[O-])cc2ncn1CCOc1cccc(Br)c1	?	-2.7%	-12.1%	10.3µM*	-27.7%	12.7
CCCn1c(N)c(C(=O)CSc2nnc(N)s2)c(=O)[nH]c1=O	-3.6%	0.2%	-8.1%	-15.5%	-20.7%	8.7
COc1cc(N)c(Cl)cc1C(=O)OCC(=O)N(C)C1CCCCC1	-0.9%	-2.1%	12.1%	6.9%	-0.7%	-11.1
Cc1cc(/C=N/NC(=O)c2cccc([N+](=O)[O-])c2)c(C)n1-c1ccc(Cl)cc1Cl	?	-0.4%	6.3%	?	-6.8%	-60.8*
Cn1c(C(=O)NC2CC2)cc2c(=O)n(C)c3ccccc3c21	?	0.0%	-6.6%	?	-6.2%	-63.3*
CC1(C(=O)N2CCN(Cc3ccccc3Cl)CC2)CC1(Cl)Cl (stereo unspecified)	-3.7%	-1.3%	-19.7%	-25.2%	-12.3%	-8.6
Cc1cccc(C)c1OCC(=O)Nc1cccc(S(=O)(=O)N2CCCCCC2)c1	20.6µM*	.	?	20.6µM*	-0.1%	-5.2
CCn1c(CNC(=O)C23CC4CC(CC(C4)C2)C3)nnc1SCC(=O)Nc1ccc(C)cc1	-21.2%	.	?	?	-9.2%	.
O=C(NC(=S)Nc1ccc(CN2CCCCC2)cc1)c1cccc(OCc2ccccc2)c1	9.2µM*	-18.8%	?	11.6µM*	-28.7%	0.0
COc1ccc(N/C(N)=N/c2nc(C)cc(C)n2)c(OC)c1	25.9µM*	5.5%	-10.1%	11.6µM*	-5.7%	-76.0*
COc1ccccc1N(C(=O)c1ccco1)C(C(=O)NC1CCCC1)c1ccncc1 (stereo unspecified)	0.8%	-0.6%	-2.7%	-10.6%	-23.9%	0.6
C=CC[C@@H](CC(=O)OC(C)(C)C)C(=O)OC[C@H]1CCCN1C(=O)[C@@H](CC=C)CC(=O)NCCO	-2.5%	4.5%	-2.6%	-24.5%	-3.8%	-1.2
O=C(Nc1ccc2c(c1)OCCO2)C1c2ccccc2OCC(=O)N1C1CC1 (stereo unspecified)	10.0%	.	.	-17.1%	.	33.0
CN(CCc1ccccn1)C(=O)c1cccnc1Oc1ccccc1	0.8%	4.6%	8.1%	9.1%	-0.4%	-6.5
CC(C)CCNC(=O)c1ccc2c(c1)N(Cc1ccccc1F)C(=O)c1ccccc1S2(=O)=O	?	.	-2.3%	?	-25.2%	.
CCCCOc1ccc(CNC(=O)c2cccc(NC(=O)N3CCSc4ncccc43)c2)cc1	?	.	-56.5%	16.4µM*	-37.7%	.
COc1ccccc1CNS(=O)(=O)c1cnc(N)nc1	0.9%	.	-2.7%	-5.7%	-5.8%	.
CCn1c(=O)sc2cc(NC(=O)c3cccc(OC)c3)ccc21	?	.	20.7%	?	-9.2%	.
CCCCCOc1ccc(NC(=O)C(=O)NCC2CCCN2CC)cc1 (stereo unspecified)	16.4µM*	-0.8%	-4.1%	?	3.3%	-7.2
COc1ccc(NC(=O)c2nnn(Cc3nc(-c4cc(Br)ccc4OC)oc3C)c2C)cc1	-21.1%	.	?	18.4µM*	3.4%	.

Screening data as filed in PubChem.
